From article PMC6602471
Whole data set: some 1,300 sequences, median “log fluorescence intensity” near 8.3, cut for the highest 2% near 12. The sample as a whole holds a higher share of the highest values than the screen did.

Target: T1, ETS1 (Homo sapiens, UniProt P14921 1-441)
T1 sequence: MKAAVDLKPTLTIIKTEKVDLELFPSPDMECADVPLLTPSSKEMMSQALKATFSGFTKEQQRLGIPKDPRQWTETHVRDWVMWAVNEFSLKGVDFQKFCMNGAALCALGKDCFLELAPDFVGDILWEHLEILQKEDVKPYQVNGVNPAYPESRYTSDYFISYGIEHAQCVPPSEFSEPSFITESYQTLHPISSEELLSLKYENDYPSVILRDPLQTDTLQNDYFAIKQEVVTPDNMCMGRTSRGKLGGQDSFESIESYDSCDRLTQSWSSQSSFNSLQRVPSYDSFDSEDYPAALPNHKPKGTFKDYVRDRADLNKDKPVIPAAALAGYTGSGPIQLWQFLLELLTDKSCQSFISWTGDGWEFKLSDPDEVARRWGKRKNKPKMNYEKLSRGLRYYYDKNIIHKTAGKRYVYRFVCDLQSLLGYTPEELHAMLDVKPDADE
Experiment: custom PBM; custom protein-binding microarray; buffer, salt, pH and temperature not stated; high values mean tight binding
Conditions: dsDNA, one strand shown

Sequence | binding signal
GCTGCTGCGGTGCATACCCCACCGGAAGTGACCCCGGTCTTGATTCGCTTGACGCTGCTG | 11 log fluorescence intensity
CCTGCTGCGGTGCATACCCCACCGGATGTGACCCCGGTCTTGATTCGCTTGACGCTGCTG | 10.4 log fluorescence intensity
GATTAATTTCTGCCCTTATTCGTACGTGCCATAACAGTCTTGATTCGCTTGACGCTGCTG | 8.36 log fluorescence intensity
GTGTATAGGAACCCATCCAACACACGTGTTAAAATGGTCTTGATTCGCTTGACGCTGCTG | 8.33 log fluorescence intensity
CAGCATAGGACTTCGTCCCTGAAGCAATTGATAACCGTCTTGATTCGCTTGACGCTGCTG | 8.36 log fluorescence intensity
CAGCATAGGACTTCTTCCCTGAAGCAATTGATAACCGTCTTGATTCGCTTGACGCTGCTG | 8.39 log fluorescence intensity
TAAAGGAAAGACGGTTGTGGTAGTTCCGGGTATTAAGTCTTGATTCGCTTGACGCTGCTG | 8.77 log fluorescence intensity
TTAAGGGAAGACGGTTGTGGTAGTTCCGGGTATTAAGTCTTGATTCGCTTGACGCTGCTG | 8.48 log fluorescence intensity
GGAAAAAGGCCCAGGGTAACAGCGGAAGTGGGCTTAGTCTTGATTCGCTTGACGCTGCTG | 10.2 log fluorescence intensity
TCCGGCTACCACCTCCACCCACTTCAGGCCTTGTAGGTCTTGATTCGCTTGACGCTGCTG | 8.32 log fluorescence intensity
GCTGCTGCGGTGCATACACCACCGGATGTGACCCCGGTCTTGATTCGCTTGACGCTGCTG | 10.2 log fluorescence intensity
CGGAACTGTCGTAAACGTCGGATATCCGGTTCTTCTGTCTTGATTCGCTTGACGCTGCTG | 11.8 log fluorescence intensity
GCTTCTGCGGTGCATACCCCACCGGATGTGACCCCGGTCTTGATTCGCTTGACGCTGCTG | 10.3 log fluorescence intensity
TGTCGGGTAAGGGAATGTAGATCACTTGAATGAAAAGTCTTGATTCGCTTGACGCTGCTG | 8.32 log fluorescence intensity
GGAAAAAGGCCCAGGGTAACACCGTAAGTGGGCTTAGTCTTGATTCGCTTGACGCTGCTG | 8.34 log fluorescence intensity
GAAAGGGAAGACGGTTGTGGTAGTTCCGGGTATTAAGTCTTGATTCGCTTGACGCTGCTG | 8.75 log fluorescence intensity
CGGAATTGTCGTAAACGTCGGATATCCGGTTCTTCTGTCTTGATTCGCTTGACGCTGCTG | 12.2 log fluorescence intensity
GCTGCTGCGGTGCGTACCCCACCGGATGTGACCCCGGTCTTGATTCGCTTGACGCTGCTG | 9.93 log fluorescence intensity
TAAAGGGAAGACGGTTGTGGTAGTTCCGGGTATTACGTCTTGATTCGCTTGACGCTGCTG | 8.47 log fluorescence intensity
TAAAGGGAAGACGCTTGTGGTAGTTCCGGGTATTAAGTCTTGATTCGCTTGACGCTGCTG | 8.41 log fluorescence intensity
GGAAAAAAGCCCAGGGTAACACCGGAAGTGGGCTTAGTCTTGATTCGCTTGACGCTGCTG | 12.1 log fluorescence intensity

Sequence | binding signal
GGGAAAAGGCCCAGGGTAACACCGGAAGTGGGCTTAGTCTTGATTCGCTTGACGCTGCTG | 11.9 log fluorescence intensity
CGGAAGTGTCTTAAACGTCGGATATCCGGTTCTTCTGTCTTGATTCGCTTGACGCTGCTG | 11.6 log fluorescence intensity
CAGCAAAGGACTTCTTCCCTGAAGCAATTGATAACCGTCTTGATTCGCTTGACGCTGCTG | 8.31 log fluorescence intensity
GCTGCTGCGGTGCATACCCCACCGGATGTAACCCCGGTCTTGATTCGCTTGACGCTGCTG | 10 log fluorescence intensity
TAAAGGGAAGACGGTTGTGGTAGTTCCGGGTATTAGGTCTTGATTCGCTTGACGCTGCTG | 8.47 log fluorescence intensity
GCTGCTGCGGTACATACCCCACCGGATGTGACCCCGGTCTTGATTCGCTTGACGCTGCTG | 10.5 log fluorescence intensity
GGAAAAAGGCCCAGGGTAACACCTGAAGTGGGCTTAGTCTTGATTCGCTTGACGCTGCTG | 8.36 log fluorescence intensity
TCCGGCTACCAGCTCCACCCACTTCCGGCCTTGTAGGTCTTGATTCGCTTGACGCTGCTG | 13.1 log fluorescence intensity
GGCAAAAGGCCCAGGGTAACACCGGAAGTGGGCTTAGTCTTGATTCGCTTGACGCTGCTG | 11.7 log fluorescence intensity
GCTGCTGCGGTGCATACCCCACCGGATGTGACCCAGGTCTTGATTCGCTTGACGCTGCTG | 10.3 log fluorescence intensity
CTGGGACTTGACCCAACTCTGCCACGTGGGTCGATTGTCTTGATTCGCTTGACGCTGCTG | 8.33 log fluorescence intensity
TCCGCCTACCAGCTCCACCCACTTCAGGCCTTGTAGGTCTTGATTCGCTTGACGCTGCTG | 8.47 log fluorescence intensity
TCCGGCTACCAGCTCCACCCACTTCAGGCCTTGTAGGTCTTGATTCGCTTGACGCTGCTG | 8.36 log fluorescence intensity
CGGAAGTGTCGTAAACGCCGGATATCCGGTTCTTCTGTCTTGATTCGCTTGACGCTGCTG | 13.1 log fluorescence intensity
GATTAATTTCTGCCCTTATTCGAACGTGCCATAACAGTCTTGATTCGCTTGACGCTGCTG | 8.42 log fluorescence intensity
GGAAAAACGCCCAGGGTAACACCGGAAGTGGGCTTAGTCTTGATTCGCTTGACGCTGCTG | 12.1 log fluorescence intensity
TAAAGGGAAGACGGTTGTGGGAGTTCCGGGTATTAAGTCTTGATTCGCTTGACGCTGCTG | 8.37 log fluorescence intensity
CGGAAGTGTCGTAAGCGTCGGATATCCGGTTCTTCTGTCTTGATTCGCTTGACGCTGCTG | 11.7 log fluorescence intensity
GGAAAAAGGCCCGGGGTAACACCGGAAGTGGGCTTAGTCTTGATTCGCTTGACGCTGCTG | 12.5 log fluorescence intensity
TAAAGGGAAGAGGGTTGTGGTAGTTCCGGGTATTAAGTCTTGATTCGCTTGACGCTGCTG | 8.6 log fluorescence intensity
